Each structure is given as a SMILES string. Several values for one entry are separate records, joined by “and”; a condition that tells them apart may be missing. Equal entries are not always repeated. About 83,000 compounds went through this panel and 20% of them were active in at least one assay; those are over-represented in the sample as a whole.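 Interpretation: 100, growth as untreated; towards 0, rising growth inhibition; 0, no net growth; 0 to -100, cell death. Compounds scoring below 10 were considered active.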 Values without a mark were called inactive. Activity calls are given as the source filed them.

For this assay, the system named is MDA-MB-468 breast. The assay can be described thus: NCI-60 one-dose screen, 48 h (100 = growth as untreated, 0 = no growth, -100 = all killed). Conditions: 10 µM unless noted.
For the molecule `Nc1nc(N)c2cc(S(=O)(=O)c3ccccc3)ccc2n1`, the growth is 49.9% and 57.7%.

In the case of `CC(CCC#N)(CCC#N)C(=O)c1ccccc1`, the growth is 106%.

In the case of `CC[C@]1(O)C[C@@H]2CN(CCc3c([nH]c4ccccc34)[C@@](C(=O)OC)(c3cc4c(cc3OC)N(C)[C@H]3[C@@](O)(C(=O)OC)[C@H](OC(C)=O)[C@]5(CC)C=CCN6CC[C@]43[C@@H]65)C2)C1`, the growth was 19.8%.

As for `COc1ccc(C/C(C)=C(\c2ccc(OCCN3CCCCCC3)cc2)c2ccc(OC(=O)C3CCCCC3)cc2)cc1`, the growth was 45%.

In the case of `C=CCn1c(SCC(=O)c2ccccc2)nnc1-c1c[nH]c2ccccc12`, the growth is 87.7%.

On to `COc1ccc(-c2ccc(-c3ccc(C(=N)N)cn3)s2)cc1OC`, for which the growth is 92.6%.

Regarding `FCc1ncc(-c2ccc(C(F)(F)F)cc2)c(NC2CCCCCC2)n1`, the growth is 24.8% [100 µM].

Consider `CCOC(=O)C1=C(c2ccccc2)N=C2SC=C(c3ccc(Cl)cc3)N2C1c1ccc(Cl)cc1` (stereo not given), for which the growth is 41.3%.

With `O=C1C(=O)c2c(nc3ccc(Br)cn23)-c2ccccc21`, the growth was -58% (active).

On to `CCN1CCN(Cc2ccc(C(=O)Nc3nc4ccc(Oc5ccnc(C(=O)NC)c5)cc4s3)cc2C(F)(F)F)CC1`, for which the growth is 36.1%.

For the molecule `CC(=O)OC[C@]12CCC(C)(C)C=C1[C@H]1CC[C@@H]3[C@@]4(C)CCCNC(C)(C)[C@@H]4CC[C@@]3(C)[C@]1(C)CC2`, the growth is -6.16% (active).

Consider `Cc1nc2sc(C(=O)Nc3ccccc3)c(N)c2cc1C(=O)c1ccccc1`, for which the growth was 9.68% (active).

In the case of `Cc1cc(C)n(Nc2nc3ccccc3[nH]c2=O)c(=O)c1C#N`, the growth is 90.8%.

For the molecule `COc1ccc(CN2c3ccccc3Oc3ccccc32)cc1O`, the growth is 6.51% (active).

With `N#CC1(C#N)C(c2cccs2)NC(c2cccs2)C1(C#N)C#N` (stereo not given), the growth was 104%.

Consider `COc1cccc(-c2nn(-c3ccccc3)cc2-c2ccnc(NCCNS(=O)(=O)c3ccccc3)c2)c1`, for which the growth was 14.5%.

Consider `CCOC(=O)c1c(C)c2c(n1C)CSc1cc(C(=O)c3ccccc3)c(=O)[nH]c1-2`, for which the growth was 96.6% [100 µM].

Turning to `FCOC(C(F)(F)F)C(F)(F)F`, the growth was 108%.

As to `CCN1CCCC(N2c3ccccc3Sc3ccccc32)C1` (stereo not given), the growth is 116%.

Regarding `CCCCCC(=O)Oc1ccc(/C(=C(\C)c2ccccc2)c2ccc(OCCN(CC)CC)cc2)cc1`, the growth is 61.5%.

Consider `C#CCOc1cccc(-c2ncnc3cc(NC(=O)CCl)ccc23)c1`, for which the growth was -57.3% (active).

As for `COc1nc2ccc(C)cc2cc1-c1nc2c(cnn2-c2ccc(Br)cc2)c(=O)[nH]1`, the growth was 29.5%.

As to `O=C1C(Cl)=C(NCc2ccco2)C(=O)c2ccccc21`, the growth is 25%.

On to `CC[C@H](C)C(=O)O[C@H]1CCC=C2C=C[C@H](C)[C@H](CC[C@@H]3CC=CC(=O)O3)[C@H]21`, for which the growth is 85%.

`CCCCCCCCCCN1CCC(N2CCCCC2)CC1`: the growth was -73.2% (active).

In the case of `COc1ccccc1-n1cnc(N)c1C(=O)c1cc(OC)c(OC)c(OC)c1`, the growth is 39.3%.

Turning to `COc1cccc(/C(C)=N/NC(=O)CSc2nc3ccccc3c(=O)n2CCc2ccc(S(N)(=O)=O)cc2)c1`, the growth is 35.3%.

Consider `CC(=O)C1CCC2C3CC(C)=C4CC(O)CCC4(C)C3CCC12C` (stereo not given), for which the growth is 109%.

Regarding `O=C(Oc1ccc([N+](=O)[O-])cc1)c1ccc(CBr)cc1`, the growth was 84.9%.

For the molecule `CNCc1cccc2c1OCCOCCN(C)C(=O)CN(C)S(=O)(=O)c1ccc(cc1)-c1cnc(N)c(n1)C(=O)N2`, the growth was -49.3% (active).

Take `O=C(CCn1c[n+](CC(=O)c2ccc(-c3ccccc3)cc2)c2ccccc21)Nc1cccc2cccnc12`: the growth was -31.2% (active).

As to `COc1cc(C(=O)N/N=C/c2cc3cc(OCc4ccccc4)ccc3nc2OC)cc(OC)c1OC`, the growth was 85.2%.

Regarding `CCN1C(=O)N(c2ccccc2)C2NC(=S)N(/N=C/C=C/c3ccccc3OC)C21` (stereo not given), the growth is 2.35% (active).

`CC1=CSC2=NC(c3ccc(Cl)c(Cl)c3)=CC(c3ccc(Cl)cc3)N12` (stereo not given): the growth is -61.3% (active).

For the molecule `CC1=CCc2ccccc21`, the growth is 115%.

As for `Cn1ccnc1CN1CCSC(C(=O)Nc2ccccc2)C1` (stereo not given), the growth was 87.8%.

For the molecule `COc1ccc(C(=NNS(=O)(=O)c2ccc(C)cc2)c2ccccc2)cc1OC`, the growth was 103%.

Take `N#Cc1ncc(-c2cc(F)c(F)c(F)c2)c(NC2CCCCCC2)n1`: the growth was 87.6%.

As to `O=C(CN1C(=O)/C(=C/c2ccco2)SC1=S)NCCc1c[nH]c2ccc(F)cc12`, the growth is 105%.

On to `O=c1c2cccc3c(Nc4ccccn4)ccc(c32)c2nc3ccccc3n12`, for which the growth was -22.4% (active).

Values taken from PubChem BioAssay (NCI).
